ROCK2 inh – inhibitors of human ROCK2 kinase, primary screen, biochemical, high-throughput, luminescence; inhibition, % at 6 µM; Rho-associated protein kinase 2 (Homo sapiens), O75116; purified ROCK2, Kinase-Glo ATP depletion luminescence; hit rate 0.35% among 60,000;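 active = inhibition above the screen-wide mean inhibition plus 3 SD, cut at about 18% in these data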;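 note: plate controls were DMSO wells for no effect and Y-27632 control wells after no-enzyme background subtraction for full effect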
D1 mod – D1 CRE-luciferase signal change, two-sided – cell-based, HEK293 D1, dopamine EC30, D1 allosteric modulator project, primary screen; B-score at 10 µM; dopamine EC30 potentiation; actives deviate in either direction; hit rate 5.9% among 58,000;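 active = luminescence count or its row- and column-corrected plate score outside the 99.7% band of the plate's sample wells, on either side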
Target sequence (P21728 whole entry, looked up): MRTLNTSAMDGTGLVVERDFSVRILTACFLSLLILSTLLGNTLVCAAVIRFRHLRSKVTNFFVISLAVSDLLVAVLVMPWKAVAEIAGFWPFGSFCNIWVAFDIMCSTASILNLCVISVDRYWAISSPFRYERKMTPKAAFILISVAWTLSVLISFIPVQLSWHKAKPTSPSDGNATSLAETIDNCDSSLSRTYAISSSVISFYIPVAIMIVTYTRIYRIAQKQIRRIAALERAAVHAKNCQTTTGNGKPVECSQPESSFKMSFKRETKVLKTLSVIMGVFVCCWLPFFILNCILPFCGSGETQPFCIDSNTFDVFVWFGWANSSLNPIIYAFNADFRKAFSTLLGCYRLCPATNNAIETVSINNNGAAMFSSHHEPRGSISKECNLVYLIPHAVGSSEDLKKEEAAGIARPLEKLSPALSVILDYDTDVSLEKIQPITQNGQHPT
DAT uptake mod – changed hDAT dopamine uptake under cocaine IC80, either direction, primary screen, cocaine antagonist project, cell-based, LLC-PK1 hDAT, [14C]-dopamine uptake, MLSMR; hit rate 1.3% among 110,000; LLC-PK1 hDAT cells, [14C]-dopamine uptake with cocaine IC80; actives deviate in either direction; B-score at 10 µM; AID 449768, 2010;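 active = Z score or B-score, a plate-position-corrected score, falls beyond the plate's 99.7% confidence bounds, in either direction; inactive = both scores lie inside the 99.7% bounds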;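 note: scored against the spread of the other compound wells on the same plate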
PKA inh – inhibitors of human PKA kinase activity, primary screen, biochemical, ATP-depletion luminescence, Kemptide substrate; AID 524, 2006; hit rate 0.1% among 65,000; cAMP-dependent protein kinase catalytic subunit alpha (Homo sapiens), P17612; inhibition, % at 6 µM; PKA Kemptide phosphorylation, Kinase-Glo ATP luminescence;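 active = inhibition above the screen-wide mean inhibition plus 3 SD, cut at about 21% in these data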
The depositor's hits bear a star; ! = repeats disagree. The sample as a whole holds a higher share of hits than the screen did.

For COc1ccc(C2CC(c3cccc(OC)c3)n3nc(N)nc3N2)cc1 (stereo not given) the results were ROCK2 inh 5, D1 mod -0.41, DAT uptake mod -0.34 and PKA inh 1.
`Cc1cc(=O)n2[nH]cc(C(=O)O)c2n1` gave DAT uptake mod 0.41.
Screening COc1ccc(C(=O)Nc2ccc(C)cn2)c(OC)c1 returned D1 mod -9.5*, DAT uptake mod -0.11 and PKA inh -1.
Screening c1ccc(C2(CNc3ccccn3)CCCC2)cc1 returned DAT uptake mod -1.1.
Screening CC(NC(=S)Nc1ccc(F)cc1)C(c1cccs1)N1CCOCC1 (stereo not given) returned DAT uptake mod -0.95.
Screening CCn1cc(C(=O)Nn2cnnc2)c(=O)c2ccc(C)nc21 returned ROCK2 inh 20*, D1 mod -0.48 and PKA inh 7.
Screening COc1cc(C(CCN2CCOCC2)c2c(OC)cc(OC)c3c(C)cc(=O)oc23)cc(OC)c1OC (stereo not given) returned DAT uptake mod 2.8*.
O=C(CCCc1c[nH]c2ccccc12)N1CCN(c2ccc(N3CCOCC3)nn2)CC1 was read as ROCK2 inh -2, D1 mod 0.014, DAT uptake mod 2.5* and PKA inh 3.
For OCCNc1cc(-n2nc(-c3ccccc3)cc2-c2ccccc2)ncn1 the results were ROCK2 inh -4, D1 mod 1.6, DAT uptake mod 3.7* and PKA inh -1.
O=C(NC1CCC(NC(=O)C(F)(F)C(F)F)CC1)C(F)(F)C(F)F (stereo not given) was read as ROCK2 inh 5, D1 mod -3.2*, DAT uptake mod 0.48 and PKA inh 4.
`CCOC(=O)C1=C(C)NC(=S)NC1c1ccc(-c2cccc(Cl)c2C)o1` (stereo not given) gave DAT uptake mod -8.7*.
CC(=O)c1ccc(N2CCC(c3cc(-c4ccc(Cl)cc4Cl)n[nH]3)CC2)c([N+](=O)[O-])c1 was read as DAT uptake mod 0.81.
For CCn1cc(C(=O)O)c(=O)c2cc(F)c(N3CCN(C(=O)Nc4ccccc4)CC3)cc21 the results were ROCK2 inh 8, D1 mod -2.2*, DAT uptake mod -0.33 and PKA inh 10.
CCCn1nc2cc(C(=O)NC3CCc4ccccc43)ccc2c1OCC (stereo not given) was read as DAT uptake mod 2.3*.
For CCOc1ccccc1C1C(C#N)=C(N)Oc2cc(N)ccc21 (stereo not given) the results were DAT uptake mod -0.12.
Screening O=C(O)CCn1c(C2CCCCC2)nc2ccccc21 returned ROCK2 inh -14, D1 mod 0.36, DAT uptake mod 0.072 and PKA inh 4.
Screening CCOC(=O)CN1C(=O)N[C@@H](c2ccccc2)[C@H](C(C)=O)[C@H]1C returned DAT uptake mod -0.31.
For CC(C)n1c(SCc2ccccc2F)nc2c1c(=O)n(C)c(=O)n2C the results were ROCK2 inh 5, D1 mod 1.1, DAT uptake mod 0.11 and PKA inh 7.
`CCOC(=O)C1CCN(CCC(=O)Nc2ccccc2Cl)CC1` gave DAT uptake mod -0.27.
For Cc1ccc(N2CC(C(=O)Nc3nccs3)CC2=O)cc1 (stereo not given) the results were ROCK2 inh 1, D1 mod -7.4*, DAT uptake mod 0.037 and PKA inh 6.
`CCOC(=O)Cn1nc(-c2ccc(F)cc2)oc1=O` gave DAT uptake mod -0.083.
`Cc1ccc(OCC(O)Cn2c3ccccc3c3ccccc32)cc1` (stereo not given) gave DAT uptake mod 1.7*.
`CNC(=O)c1ccsc1NC(=O)c1ccccc1` gave ROCK2 inh 1, D1 mod 17*, DAT uptake mod 1.2 and PKA inh 4.
For CCOC(=O)C1=C(CCc2ccccc2)NC(=O)NC1c1ccc(C#N)cc1 (stereo not given) the results were DAT uptake mod 1.6.
CC(C)(C(=O)c1cccnc1)c1cccnc1 was read as DAT uptake mod 0.46.
Screening COCP(=O)(c1ccccc1)c1ccccc1 returned DAT uptake mod 1.5*.
`C=C1/C(=C\C=C2/CCC[C@]3(C)[C@@H]([C@H](C)CCCC(C)(C)O)CC[C@@H]23)C[C@@H](O)C[C@@H]1O` gave DAT uptake mod 1.5.
`CC1CCN(CCC(=O)Nc2ccc3c(c2)CCC3)CC1` gave DAT uptake mod -0.46.
Screening O=c1c2ccccc2cnn1-c1nc2ccccc2s1 returned ROCK2 inh -10, D1 mod -4.5* and PKA inh -22.
For CSc1nsc(/C=C/Nc2ccc(Cl)cc2)c1C#N the results were DAT uptake mod 2.6*.
`CN1CCN(S(=O)(=O)c2ccc(Sc3nnc(-c4cccs4)n3-c3ccccc3)nc2)CC1` gave ROCK2 inh 5, D1 mod -4.1*, DAT uptake mod 0.54 and PKA inh 7.
Screening COc1cccc(N2C(=O)C(CC(=O)Nc3ccc(F)cc3)N(C3CCCCC3)C2=O)c1 (stereo not given) returned ROCK2 inh -1, D1 mod -0.0043, DAT uptake mod 0.49 and PKA inh -1.
C=CS(=O)(=O)c1ccc(Oc2ccc(S(=O)(=O)C=C)cc2)cc1 was read as ROCK2 inh 5, D1 mod -4.8* and PKA inh 8.
COc1cc(C2C3C(=O)N(c4ccc(F)cc4)C(=O)C3ON2c2ccccc2)ccc1O (stereo not given) was read as ROCK2 inh 0, D1 mod -0.58, DAT uptake mod -6.9* and PKA inh -2.
Screening C=CCn1c(=O)c2ccccc2n2c(SCc3cc(=O)n4ccsc4n3)nnc12 returned ROCK2 inh 0, D1 mod -0.013, DAT uptake mod 2.8* and PKA inh 1.
For Cc1cc(Cl)cc2c1NC(=O)[C@]21[C@@H]2C(=O)N(Cc3ccccc3)C(=O)[C@@H]2[C@@H]2CCCN21 the results were ROCK2 inh -6, D1 mod 0.0076, DAT uptake mod 3.7* and PKA inh -5.
Cc1noc(C)c1CSc1nnc(-c2ccccc2F)n1CCc1ccccc1 was read as ROCK2 inh 2, D1 mod 1.2, DAT uptake mod 0.18 and PKA inh 5.
For CN(C)CCNC(=O)c1c(CSc2ccccc2)noc1C(=O)NCc1ccccc1 the results were DAT uptake mod 0.68.
`O=C1c2ccccc2S(=O)(=O)N1Cc1nc2ccccc2s1` gave ROCK2 inh -1, DAT uptake mod 1.1 and PKA inh 2.
COc1ccc(C(=O)Nn2c(SCC(=O)NCC3CCCO3)nc3ccccc3c2=O)cc1 (stereo not given) was read as ROCK2 inh -14, D1 mod -5.4*, DAT uptake mod -8.4* and PKA inh 3.
`Cn1c(=O)c2[nH]c(-c3ccc(S(=O)(=O)O)cc3)nc2n(C)c1=O` gave DAT uptake mod 0.23.
